In PMC8384837, “Expanding the binding specificity for RNA recognition by a PUF domain” one finds binding signal data, which are given here for 7 sequences.

Common to all, as to experiment: yeast three-hybrid, YBZ-1, SC-Leu-His + 0.5 mM 3-AT, 4 days
Settings in all cases: tags: N-Gal4 AD-HA kept; label: inside an RPR1-promoter hybrid RNA with tandem MS2 sites; ssRNA

For test [1], the target named is T1, PUM1 PUF domain R6-VYR (Homo sapiens, UniProt Q14671 828-1176, N1043V;Q1047R).
T1 sequence: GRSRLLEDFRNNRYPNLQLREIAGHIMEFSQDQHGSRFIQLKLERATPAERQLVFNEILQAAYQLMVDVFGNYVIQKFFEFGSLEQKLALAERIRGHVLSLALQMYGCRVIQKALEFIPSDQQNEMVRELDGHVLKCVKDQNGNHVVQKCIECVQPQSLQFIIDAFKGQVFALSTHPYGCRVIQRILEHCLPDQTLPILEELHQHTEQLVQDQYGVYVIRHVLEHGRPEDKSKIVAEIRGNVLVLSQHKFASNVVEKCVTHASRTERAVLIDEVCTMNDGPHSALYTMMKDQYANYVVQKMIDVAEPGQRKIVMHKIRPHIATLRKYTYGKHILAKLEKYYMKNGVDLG
The method in brief:
(§1)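 Pumilio-1 PUF domain libraries, randomized (NNK) at the three base-contacting residues of each repeat, were co-expressed with matching RNA elements from a centromeric plasmid in strain YBZ-1 (LexA–MS2 coat fusion, HIS3 reporter). Transformants were plated on SC-Leu (input) and SC-Leu-His + 0.5 mM 3-AT (selection) for four days, and repeat regions were PCR-amplified and Illumina-sequenced. The interaction score is the log2 change in variant frequency from input to selection, with pseudocount 1 where absent.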

Test [2] deals with T2, PUM1 PUF domain R6-SHR (Homo sapiens, UniProt Q14671 828-1176, N1043S;Y1044H;Q1047R).
T2 sequence: T1 sequence with V216S, Y217H
The method in brief: as §1

The target of test [3] is PUM1 PUF domain R5-RGC (Homo sapiens, UniProt Q14671 828-1176, C1007R;R1008G;Q1011C). The method, boiled down: as §1
The target of test [4] is PUM1 PUF domain R5-RSP (Homo sapiens, UniProt Q14671 828-1176, C1007R;R1008S;Q1011P). The method in brief:
as §1

For test [5], the target named is PUM1 PUF domain R7-GNR (Homo sapiens, UniProt Q14671 828-1176, S1079G;E1083R). The method, boiled down: as §1
The target of test [6] is PUM1 PUF domain R3-VRG (Homo sapiens, UniProt Q14671 828-1176, C935V;Q939G). The method, boiled down: as §1
Test [7] deals with PUM1 PUF domain R5-IYM (Homo sapiens, UniProt Q14671 828-1176, C1007I;R1008Y;Q1011M). The method in brief:
as §1

Test [8] has as its target PUM1 PUF domain R3-DFV (Homo sapiens, UniProt Q14671 828-1176, C935D;R936F;Q939V). The method in brief:
as §1

The target in test [9] is PUM1 PUF domain R3-SCY (Homo sapiens, UniProt Q14671 828-1176, C935S;R936C;Q939Y). The method, boiled down: as §1
Test [10] addresses T3, PUM1 PUF domain R6-DYQ (Homo sapiens, UniProt Q14671 828-1176, N1043D).
T3 sequence: T1 sequence with V216D, R220Q
The method, boiled down: as §1

Substitutions are numbered along the chain they refer to.

For the sequence “GGCUAGAACUAGUGGAUCCCCCGGCGCCCGGCGGCUCGAGCCCGGGUAAGUGAAAAUAGUCUGCAUGCCGCCGGGCGCCAUGCCUGCAGGUCGACUCUAGAAAACAUG”, the binding signal in test [1] was 6.09 log2 enrichment (interaction score).

On to “GGCUAGAACUAGUGGAUCCCCCGGCGCCCGGCGGCUCGAGCCCGGGUAAGUGCAAAUAGUCUGCAUGCCGCCGGGCGCCAUGCCUGCAGGUCGACUCUAGAAAACAUG”, for which the binding signal in [2] is 5.39 log2 enrichment (interaction score).

Consider “GGCUAGAACUAGUGGAUCCCCCGGCGCCCGGCGGCUCGAGCCCGGGUAAGUGUUAAUAGUCUGCAUGCCGCCGGGCGCCAUGCCUGCAGGUCGACUCUAGAAAACAUG”, for which the binding signal is 3.22 log2 enrichment (interaction score) in test [3] and 1.1 log2 enrichment (interaction score) in [4].

For “GGCUAGAACUAGUGGAUCCCCCGGCGCCCGGCGGCUCGAGCCCGGGUAAGUUUAAAUAGUCUGCAUGCCGCCGGGCGCCAUGCCUGCAGGUCGACUCUAGAAAACAUG”, the binding signal in test [5] is 2.05 log2 enrichment (interaction score).

As for “GGCUAGAACUAGUGGAUCCCCCGGCGCCCGGCGGCUCGAGCCCGGGUAAGUGUCAAUAGUCUGCAUGCCGCCGGGCGCCAUGCCUGCAGGUCGACUCUAGAAAACAUG”, the binding signal in [3] was 1.32 log2 enrichment (interaction score); in test [4], 2.36 log2 enrichment (interaction score).

Turning to “GGCUAGAACUAGUGGAUCCCCCGGCGCCCGGCGGCUCGAGCCCGGGUAAGUGUAAGUAGUCUGCAUGCCGCCGGGCGCCAUGCCUGCAGGUCGACUCUAGAAAACAUG”, the binding signal in [6] was 0.46 log2 enrichment (interaction score).

As to “GGCUAGAACUAGUGGAUCCCCCGGCGCCCGGCGGCUCGAGCCCGGGUAAGUGUAAAUAGUCUGCAUGCCGCCGGGCGCCAUGCCUGCAGGUCGACUCUAGAAAACAUG”, the binding signal was 3.85 log2 enrichment (interaction score) in test [7]; 4.81 log2 enrichment (interaction score) in test [2]; 3.39 log2 enrichment (interaction score) in test [6]; 5.54 log2 enrichment (interaction score) in test [8]; 3.56 log2 enrichment (interaction score) in test [9]; 6.54 log2 enrichment (interaction score) in test [10]. Further, the binding signal in [1] is 2.97 log2 enrichment (interaction score).
